Laboratory results from the supplement of paper PMC6555819.

Assays:
Test in all cases: PBM binding z-score (relative to random genomic background probes); higher = stronger binding; sequences stand for … in GC…GCGATTGACAGCGTAGAATGAAGG
[1] = tested on: RARb homodimer (NR concentration 270 nM)
Outline: (§1)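 Binding z-scores take random background probes as their reference. They come from custom Agilent 4×180K protein-binding microarrays incubated 1 h with ligand-free nuclear receptor dimers, with antibodies against each partner (one per run) detecting binding. Scanned fluorescence was regression-normalized.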

[2] = tested on: RARg:RXRa (NR concentration 270 nM, RXRa partner concentration 90 nM)
Outline: as §1

[3] = tested on: RARg homodimer (NR concentration 270 nM)
Outline: as §1

[4] = tested on: RXRa DBDmut IVT, anti-RXR (DBD mutation: RXRa K156A/R161A, NR concentration 90 nM)
Outline: as §1

[5] = tested on: RXRa homodimer (NR concentration 180 nM)
Outline: as §1

[6] = tested on: THRa:RXRa (NR concentration 90 nM, RXRa partner concentration 90 nM)
Outline: as §1

[7] = tested on: THRa homodimer (NR concentration 90 nM)
Outline: as §1

[8] = tested on: VDR homodimer (NR concentration 270 nM)
Outline: as §1

Sequence | PBM binding z-score [1] | PBM binding z-score [2] | PBM binding z-score [3] | PBM binding z-score [4] | PBM binding z-score [5] | PBM binding z-score [6] | PBM binding z-score [7] | PBM binding z-score [8]
TCTAGCAGGCCAGAGGGTTACTCAAGAGGTACGG | -0.00314 | 0.101 | 0.0155 | -0.179 | 0.47 | -0.0959 | -1.11 | -0.658
AGAACGAGGGCACGCTAAGTTGATAGCAGAGTAG | 1.19 | 2.2 | 2.4 | 1.74 | 1.49 | 1.97 | 0.0343 | 1.42
ACAGACAGGGGAGTGAAGGTAACTCAGCTGGACG | 0.179 | -0.128 | 0.208 | -0.277 | 0.0403 | 0.674 | 0.101 | -0.467
CGAACTAGGTTAAGGACAGTGAATCTCCGCACGC | 1.1 | 0.615 | 0.965 | 0.432 | 0.533 | 3.11 | 3.05 | -0.012
ATATGTAGGTTAAGGGTCATCCAGGTTGGTTCGC | 4.18 | 5.45 | 4.39 | 1.99 | 6.92 | 3.69 | 1.82 | 3.82
AATACAGGGCCACTAGGCCAGAGTAGGTACGAAT | 0.294 | 0.551 | 0.711 | -0.4 | 0.289 | -0.0637 | -0.308 | 0.318
AGAACGAGGGCCCGCTGAGTTGATAGCAGAGTAG | -1.16 | -0.775 | -0.722 | -0.659 | -0.399 | -1.6 | -0.89 | -0.586
ATCTCTAGGTAACACGTTCAGTGAAAGAGAGGAC | 0.49 | 0.475 | 0.586 | -0.0545 | 0.391 | 0.954 | 0.748 | 0.453
ATCTCTAGGTAACAAGTTCAGTGGAAGAGAGGAC | 1.89 | 1.22 | 1.25 | 1.13 | 0.888 | 1.56 | 1.13 | 2.02
CTTGAAAGGTCGTGCTCAGGTGAGTATACCAAAC | 2.75 | 5.02 | 3.64 | 2.21 | 5.06 | 4.21 | 0.803 | 1.03
TCTCGGAGCACACGAAGGTCAGAGCTTTCCAGAG | 2.66 | 2.84 | 1.83 | -0.242 | 1.7 | 1.35 | -0.853 | -0.73
GCTTATAGGTAATACAAGGTGAAAGTCCGATTGT | 1.05 | 0.63 | 0.649 | 0.59 | 0.772 | 4.28 | 1.16 | 0.227
ATCTCTAGGTAAAAGTTCAGAGAATCCCGAGGAT | 2.16 | 2.02 | 1.97 | 0.853 | 1.87 | 1.24 | -0.00417 | 1.91
GCGGCTGGGGCATCAGCAGGTTACCATAACTTAA | 1.16 | 0.705 | 0.632 | -0.632 | 0.166 | 1.01 | -0.483 | -0.207
TGAATGGGGTTAAAGATCAGGGAACGTGGCGTCG | 1.49 | 3.19 | 1.53 | 1.95 | 6 | 2.88 | 1.23 | 1.58
TTACCAAGGTGAAGGTCGTTGTTCCCTCTGTAGA | 2.09 | 1.36 | 1.24 | 0.33 | 1.49 | 2.4 | 1.18 | 1.11
CCTACAGGGTCAGCTAGGCCAGAGTAGGGACGGC | 3.06 | 4.32 | 4.38 | 1.01 | 4.59 | 3.02 | 0.663 | 0.899
CAAACTAGGTCAAGGTCAAAGTGGGTTTGTGCCA | 5.23 | 5.95 | 6.67 | 3.05 | 5.78 | 4.34 | 3.93 | 5.14
CCGACTGGGGCAGAAAGGTTAACATACCATCCGG | 2.42 | 1.95 | 1.84 | -0.366 | 2 | 1.09 | -0.284 | -0.0953

Sequence | PBM binding z-score [1] | PBM binding z-score [2] | PBM binding z-score [3] | PBM binding z-score [4] | PBM binding z-score [5] | PBM binding z-score [6] | PBM binding z-score [7] | PBM binding z-score [8]
AAAACAGGGTCACTAGGCCAGAGTAGGTACGAAT | 3.35 | 5.4 | 4.84 | 2.95 | 5.7 | 3.48 | 1.18 | 2.76
GCTAGTTGGTCAGTAAAAGGTCACACGCCGGTCG | 5.37 | 5.72 | 5.2 | 0.626 | 5.46 | 3.72 | 1.66 | 1.85
AGTCAAAGTTCATCTAGATAACGTAAGATATGCT | 3.87 | 5.31 | 5.67 | 4.57 | 4.56 | 1.99 | -0.582 | 4.4
ACTATTCGTTGACTTAGGGCAACCGATACGACGC | 0.887 | 0.792 | 0.996 | 0.445 | 0.633 | 0.912 | 0.963 | 0.261
TTTACAGGGTCAAAGGCCAGAGTACGAATGTCGA | 3.46 | 5.91 | 5.11 | 3.13 | 6.94 | 3.63 | 0.893 | 2.97
AGGATGAGGTTAAGATCAGGGAAACAGAATACAT | 1.48 | 2.1 | 1.71 | 0.731 | 2.55 | 2.66 | 1.15 | 1.08
AGAATGAGGTTATTTAGATCAGGGAATTGCGGTC | 0.824 | 1.13 | 0.824 | 2.53 | 1.9 | 2.17 | 1.06 | 1.48
TGGATGAGGTTAAAGATCAGGGAACGTGGCGTCG | 1.38 | 2.75 | 1.59 | 1.46 | 4.05 | 2.88 | 1.11 | 1.42
GCTATTAGTTGAAACGGCAACCGAATGATTCTCG | -0.548 | -0.122 | -0.103 | 0.644 | -0.226 | -0.488 | -0.463 | -0.198
CCTAGTTGGTCAATGTCACACACGCTATAGGTAC | 1.52 | 1.07 | 1.59 | 1.04 | 0.701 | 0.639 | 0.635 | 0.802
TCTTGTAGATCAACAGAGGTTAAGAAAGTGCGCT | 1.45 | 0.848 | 0.565 | 0.665 | 1.68 | 2.55 | -0.186 | 0.274
CGTCAAAGCTCAAGGTAACGTAACAGAAAGCAGC | -0.207 | 0.00785 | 0.083 | -0.317 | 0.0693 | 1.29 | 0.693 | -0.4
CGTCAAAGTTCAAAGTAACGTAACAGAAAGCAGC | 3.42 | 5.52 | 5.99 | 4.98 | 4.88 | 1.72 | -0.272 | 4.15
CGTCCAAGGTCAATGCTAGGTCTGTGAAAGCATT | 3.89 | 5.81 | 6.03 | 3.79 | 4.4 | 3.78 | 2.25 | 2.69
ATATGTACGTTACATCCGGGTCATTCAGGCTATG | 2.41 | 1.61 | 1.24 | 1.2 | 2.07 | 3.14 | 2.93 | 2.95
ATATGTAGGTTATCGGGTCACTCAGTTTGCGCAT | 3.37 | 3.31 | 3.06 | 1.56 | 3.33 | 3.59 | 3.18 | 2.36
CCGACTGGGGCAGAATGGTTACCATACCATCCGG | -0.435 | 0.00778 | 0.0342 | -0.908 | -0.122 | -0.891 | -0.862 | -0.629
AGCCAAAGTTCAGGACGAGGTAACGTAAAGCACG | 3.29 | 4.54 | 4.18 | 2.63 | 3.05 | 3.87 | 1.74 | 1.79
GGAACGAGGGCAAGTTGATCGCAGAGTTTGATGG | 1.5 | 1.49 | 1.89 | 2.28 | 0.723 | 1.2 | -0.251 | 1.58

Sequence | PBM binding z-score [1] | PBM binding z-score [2] | PBM binding z-score [3] | PBM binding z-score [4] | PBM binding z-score [5] | PBM binding z-score [6] | PBM binding z-score [7] | PBM binding z-score [8]
ATATGTAGGTTACATCCGGTTCATTCAGGCTATG | 1 | 1.42 | 1.13 | 1.95 | 1.54 | 2.03 | 0.768 | 4.45
CGTCCAAGGTCAGAGAGGTCAGTCAATGCCGAGT | 5.37 | 6.53 | 7.2 | 3.32 | 5.76 | 4.46 | 2.83 | 5.88
CGTCCAAGGTCAAAGGTCAGTTAAGAGATGACGG | 5.64 | 8.47 | 7.74 | 3.83 | 9.85 | 5.11 | 2.91 | 3.63
ATCGAAAGCTCGTGAGGTGAGTATACAGAAAGGC | -0.145 | -0.029 | 0.239 | -0.842 | -0.0851 | 1.52 | 0.723 | -0.704
CAAACTAGGTCACAGACGTCAAAGTCCGTGCGTA | 3.28 | 4.49 | 5.14 | 1.98 | 3.61 | 3.32 | 1.23 | 0.686
CATACAGGGTCAGCTAGGCCAGAGTTGGGACGGC | 3.24 | 4.28 | 4.57 | 1.31 | 4.06 | 3.02 | 0.732 | 1.33
GGTACGAGGGCATTCGAGTTGATAGCATGGCGAT | 0.849 | 1.06 | 1.61 | 3.01 | 0.971 | 3.28 | -0.337 | 3.68
TTACCAAGGTGAGTTGAGGTCGTTGATCCAACTC | 1.84 | 1.33 | 1.18 | 0.713 | 1.56 | 4.72 | 2.28 | 2.18
CCGACTGGGGGAAGGTTACCATAACGCACAGCCA | 0.998 | 1.06 | 1.02 | -0.37 | 1.02 | 1.1 | 0.107 | 0.178
CGAACGAGGGCATGAGGTGATAGCAAATGCCGAT | 1.11 | 1.88 | 1.83 | 1.56 | 1.32 | 2.26 | 0.557 | 0.945
CCGACTGGGGCAAAGTTACCATAACGCACAGCCA | -0.231 | 0.149 | 0.374 | 0.41 | 0.344 | -0.336 | -0.499 | -0.275
CAAACTAGGTCACAGAGGTCCAAGTCCGTGCGTA | 3.68 | 4.67 | 5.11 | 1.99 | 3.35 | 3.83 | 1.52 | 2.2
TCTTGTAGATCAACAGCAGGTTAAGAAAGATCGA | 0.0548 | 0.165 | -0.0185 | 0.681 | 0.512 | 0.308 | -0.504 | -0.471
CCAGTCAGGTGAAAGGTAACTCAGTCTGGTACGC | 0.929 | 1.2 | 0.727 | 0.124 | 1.42 | 1.95 | 1.04 | -0.00335
CCGACTGGGGCCAAGGTTACCATACTCAGTACGA | 1.87 | 0.875 | 1.17 | 0.424 | 1.12 | 1.88 | 1.07 | 0.551
TCTCTGAGGACACGAAAGGTCAGAGCTCGACATC | 4.78 | 4.77 | 5.31 | 1.55 | 3.99 | 4.45 | 4.15 | 1.21
GCGACTGGGGCAATGCAGGTTACCATAAGGTTGG | 1.14 | 0.631 | 0.677 | -0.584 | 0.553 | 2.56 | -0.0652 | -0.0846
ACCTCTAGGTAAGACTCAGTTCAGTGAAGAACGC | 0.0203 | -0.0549 | -0.0332 | 0.371 | -0.0186 | 0.243 | 0.088 | 0.678
